# Source: PubChem BioAssay AID2685 (National Center for Advancing Translational Sciences (NCATS), 2010)
# The campaign covered roughly 320,000 compounds. About 2,100 (0.66%) were called active. Roughly 53% stayed inconclusive and do not appear here. Calls follow the shape of the dose curve; as a rule, active = well fitted inhibition curve with a large enough effect in the signal ratio, with a control signal flat (not every such curve was filed as active); inconclusive = small, poorly fitted or top-dose-only effect, or effect the other way, or a change in a side signal; inactive = flat fitted curve, though single readings scatter; the % refers to the signal ratio. The entries come from a sample that favours actives as a whole.
# Assay: qHTS Assay for Lipid Storage Modulators in Drosophila S3 Cells;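 as to cell number change: cells counted by Cell Tracker Red CMTPX staining in the red channel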
# Conditions: BODIPY lipid droplet fluorescence, 18-24 h, cells fed with added oleic acid; cell number change: measured here: cell count max response; series mostly up to 46.1 µM
# Procedure, shortened: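 Drosophila S3 cells got compounds at several concentrations plus oleic acid (400 uM solution). Laser-scanning cytometry with 488 nm excitation read lipid droplets at 500-530 nm and cells at 575-640 nm. Percent activity was relative to 20 uM Triacsin C.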
# Potency is read from the fitted curve at half-maximal effect.
Compound,Potency,cell number change [%]
Cc1ccc(C(=O)c2c(NC(=O)CSc3nnc(N)s3)sc3c2CCCC3)cc1,18.4 µM (active),-2.02
O=C(Nc1cc(Cl)ccc1-n1cncn1)c1ccc([N+](=O)[O-])o1,inactive,8.28
O=C(Nc1ccc(Cl)cc1)C1C2CCC3C(CCC21)C3(Cl)Cl (stereo not drawn),inactive,-4.94
CC1CN(C(=O)c2cc3c(=O)n4ccccc4nc3n2C)CC(C)O1 (stereo not drawn),inactive,15.1
CCOc1cc(C(c2c(C)[nH][nH]c2=O)c2c(C)[nH][nH]c2=O)ccc1OS(=O)(=O)c1ccc(C)cc1,inactive,16
Cc1cc(C)c(C)c(OCCN2CCOCC2)c1,inactive,-23.8
CCN(CC(=O)Nc1c(F)cccc1F)C(=O)c1ccc(S(=O)(=O)N2CCCC2)cc1,inactive,23.3
Cc1ccc(NC(=O)CCN2C(=O)c3ccccc3C2=O)c(C)c1,inactive,5.45
COc1ccc(NC2CCCN(C(=O)CSc3ccccc3)C2)cc1 (stereo not drawn),inactive,3.54
Cc1ccsc1C(=O)OCC(=O)NC1CCS(=O)(=O)C1 (stereo not drawn),inactive,0.0545
CN(C)C(=O)NC(Nc1ccc(Cl)cc1Cl)C(Cl)(Cl)Cl (stereo not drawn),inactive,
O=S(=O)(NCc1cccnc1)c1ccc(Br)c2ccccc12,inactive,10.4
COc1ccc(/C=C2/SC(=O)N(CCNC(=O)C3COc4ccccc4O3)C2=O)cc1 (stereo not drawn),inactive,-11.7
Cn1ccs/c1=N\S(=O)(=O)c1ccc(C(C)(C)C)cc1,16.4 µM (active),-15.3
COc1ccccc1NS(=O)(=O)c1cc(NC(=O)CCNC(C)=O)ccc1C,inactive,9.21
COc1ccc(NC2CCCN(C(=O)CN3C(=O)c4ccccc4C3=O)C2)cc1OC (stereo not drawn),18.4 µM (active),-13.7
CCOc1ccc(-c2noc(-c3cccnc3)n2)cc1OCC,inactive,2.29
COc1ccc(CC(=O)Nc2cccc(S(=O)(=O)N3CCOCC3)c2)cc1OC,23.1 µM (active),-21.4
Cc1ccc(OCC(=O)Nc2ccccc2C(=O)N2CCCCC2)cc1,inactive,24.3
O=C(c1cc2n(n1)C(C(F)(F)F)CC(c1ccc(Cl)cc1)N2)N1CCCC1 (stereo not drawn),inactive,

Compound,Potency,cell number change [%]
CN(Cc1ccccc1)C(=O)COc1ccc(N(C)S(=O)(=O)c2ccc(F)cc2)cc1,inactive,-1.11
Cc1c(C(=O)N(Cc2ccc(F)cc2)C2CCS(=O)(=O)C2)oc2ccccc12 (stereo not drawn),inactive,3.58
CN(CC(=O)Nc1ccccc1F)S(=O)(=O)c1ccc2c(c1)n(C)c(=O)c(=O)n2C,inactive,1.35
COc1ccccc1CNC(=O)CCn1c(=O)[nH]c2ccsc2c1=O,inactive,-12.6
CC(C)(C)NC(=O)COC(=O)c1ccc2c(c1)C(=O)N(Cc1ccco1)C2=O,inactive,-13.3
Cc1ccc(CCNC(=O)CCNS(=O)(=O)c2ccc3c(c2)oc(=O)n3C)cc1,inactive,0.906
CCc1cccc(NC(=O)C2CCCN(S(=O)(=O)c3ccc4[nH]c(=O)ccc4c3)C2)c1 (stereo not drawn),inactive,16
NC(=O)c1ccc(Oc2ccc3c(c2)CCC3)c([N+](=O)[O-])c1,2.91 µM (active),-16.2
CCN(c1ccccc1)S(=O)(=O)c1ccc(OC)c(NC(=O)CN2C(=O)NC(C)(C)C2=O)c1,inactive,-3.73
CCn1ccnc1CN1CCC(n2nccc2NC(=O)CCc2ccccc2)CC1,inactive,-1.05
COc1cc(-c2nc(C(=O)NC3CCCCC3)cc3c2[nH]c2ccccc23)cc(OC)c1OC,13 µM (active),13.2
CS(=O)(=O)c1ccc2sc(NC(=O)c3cc4ccccc4o3)nc2c1,inactive,-15.1
C=C(C)C1CC=C(C)/C(=N\NC(=O)CCC(=O)Nc2ccc(C)c(C)c2)C1 (stereo not drawn),inactive,1.45
Cc1ccc(S(=O)(=O)N2CCC(C(=O)NCc3ccncc3)CC2)cc1,18.4 µM (active),12.7
CN1C(C(=O)NCc2ccccc2)CC2Cn3c(nc4cc(Cl)c(Cl)cc43)C21 (stereo not drawn),inactive,23.6
COc1ccc(OC)c(CN2CCN(C(=O)CNC(=O)c3ccc(C(C)(C)C)cc3)CC2)c1,1.46 µM (active),-27.4
Cc1cc(N2CCN(c3ccccc3)CC2)n2cc(-c3ccccc3)nc2n1,inactive,0.751
CCOc1cc(/C=C/c2cccc[n+]2C)ccc1OCC(=O)Nc1ccc(C)cc1,inactive,2.56
COc1ccc2[nH]c(=O)c(CNc3ccc(C)cc3C)cc2c1,inactive,-6.94
Cn1c(=O)[nH]c(=O)c2c1nc(Br)n2C/C=N/NC(N)=S,inactive,-9.55

Compound,Potency,cell number change [%]
Cn1c(=O)c(=O)n(C)c2cc(S(=O)(=O)N3CCCCCC3)ccc21,inactive,11.2
COC(=O)c1ccccc1NC(=O)C1=CC(c2cccs2)=NS(=O)(=O)N1C,inactive,5.19
CCc1c(C(=O)Nc2ccccc2)c(C)[nH]c(=S)c1C#N,inactive,16.5
COc1ccc(S(=O)(=O)N2CCC(C(=O)N[C@@H](C)C(=O)NCc3ccc(F)cc3)CC2)cc1,inactive,13.5
CN(Cc1c(F)cccc1Cl)S(=O)(=O)c1cccs1,5.8 µM (active),-15.8
COc1ccccc1NC(=O)C1CCCN(S(=O)(=O)c2ccc(-n3cnnn3)cc2)C1 (stereo not drawn),inactive,-7.69
Cn1c2c(c(=O)n(C)c1=O)C(NC(=O)c1cccs1)(C(F)(F)F)C(=O)N2 (stereo not drawn),inactive,-6.48
Cc1ccc(NS(=O)(=O)N(C)C)cc1,inactive,
Cn1c(COc2ccc(Cl)cc2)nnc1SCC(=O)NC1CCCC1,14.6 µM (active),17.9
COc1ccc(CNC(=O)OCCN2CCN(S(=O)(=O)c3ccc(C)cc3)CCC2=O)cc1,inactive,22.9
COC(=O)c1ccccc1NC(=O)COC(=O)CO/N=C(\C)c1ccc2c(c1)OCO2,inactive,-2.37
CCN(CC)CCCNC(=O)C1CCCN(c2nnc(N3CCCC3=O)s2)C1 (stereo not drawn),25.9 µM (active),-17
CC(NC(=O)Cc1ccc(S(=O)(=O)N2CCOCC2)s1)c1ccc(Cl)c(Cl)c1 (stereo not drawn),inactive,-8.77
CC1CC(C)CN(S(=O)(=O)c2ccc(NC(=O)CN3C(=O)NC(C)(c4ccccc4)C3=O)cc2)C1 (stereo not drawn),inactive,3.59
NS(=O)(=O)c1ccc(CCNC(=O)c2ccc3c(c2)OCO3)cc1,23.1 µM (active),21.4
Cc1ccc(C)c(NC(=O)CN(C)C(=O)Cc2ccccc2)c1,inactive,0.0719
CCOC(=O)C1(Cc2cccc(Cl)c2)CCCN(C(=O)c2cc(C)on2)C1 (stereo not drawn),inactive,6.36
CC(=O)NS(=O)(=O)c1ccc(NC(=O)c2cc(-c3ccc(C)cc3)nc3ccccc23)cc1,inactive,13.2
